The sample as a whole holds a higher share of hits than the screen did.
Choline anaer gr: growth inhibitors of anaerobic choline-fed gram-negatives, minimal medium, absorbance. calls only. actives 0.2% (n = 55,000). AID 1963822, 2024. Gram-negative bacterium anaerobic choline minimal medium; active compounds read low; call rule not given here
Active calls of the source: *; i = inactive; + = active, no number; ! = not active in a repeat.

SMILES | Choline anaer gr
COc1ccc(-c2cc3n(n2)CCC(=O)N3CC(=O)N2CCOCC2)cc1 | i
Cc1[nH]c(C)c(S(=O)(=O)N2CCC(C(=O)Nc3ccc(F)cc3)CC2)c1C(=O)N1CCCC1 | +
COCCNC(=O)C1CCN(c2ncnc3c2oc2ccccc23)CC1 | i
OC[C@H]1O[C@H](O[C@H]2[C@H](O)[C@@H](O)[C@H](O)O[C@@H]2CO)[C@H](O)[C@@H](O)[C@@H]1O | i
Cc1c(N2CCC(C(=O)NC3CC3)CC2)c(=O)n(C)c(=O)n1-c1ccccc1 | i
O=C(CSc1nnc(-c2ccncc2)o1)Nc1ccc2c(c1)OCO2 | +
CN1CCc2c(sc(NC(=O)CN3C(=O)c4ccccc4C3=O)c2-c2nc3ccccc3s2)C1 | i
Cc1nnc(N2CCC(C(=O)Nc3ccccc3F)CC2)c2nn(-c3ccc(Cl)cc3)c(C)c12 | i
CC1CN(C(=O)COc2ccc3ccccc3c2)c2ccccc2NC1=O (stereo not drawn) | i
CC(=O)Nc1ccc(NC(=O)c2cc(C)nc3c2c(=O)n(C)c(=O)n3C)cc1 | i
CCC(Sc1nc2ncccc2[nH]1)C(=O)Nc1ccc(Br)cc1 (stereo not drawn) | i
Cc1c(C(=O)NCC(c2cccs2)N2CCCC2)oc2ccc(Cl)cc12 (stereo not drawn) | i
COc1ccc(-c2nc(CN3CCN(C(=O)c4ccc(N(C)C)cc4)CC3)c(C)o2)cc1 | i
CC1=C(C(=O)OC(C)C)C(c2cn(-c3ccccc3)nc2-c2ccc(Cl)cc2)NC(=O)N1 (stereo not drawn) | i
O=C(Nc1ccc(Cl)cc1)N1CCCN(c2nc3cc(F)ccc3n3cccc23)CC1 | i
Cc1[nH]c(C)c(S(=O)(=O)N2CCc3ccccc3C2)c1C(=O)N1CCCC1 | i
Cc1ccc(NC(=O)CSc2nnc(-c3ccncc3)o2)cc1Cl | i
O=C(Nc1ccc(OCc2cc(=O)n3ccccc3n2)cc1)Nc1cccc(Cl)c1 | i
CC(=O)NNC(=O)N1Cc2ccccc2Oc2ccc(Cl)cc21 | i
CCN1CCN(c2ccc(NC(=O)c3ccccc3Cl)c(C(=O)O)c2)CC1 | i
CCOC(=O)c1nc2cc(C)c(C)cc2nc1NCc1ccccn1 | i
O=c1c2ccccc2ncn1Cc1noc(/C=C/c2ccccc2Cl)n1 | i
COc1cccc(C2Nc3ccccc3-n3c(-c4ccccc4)c4c(=O)n(C)c(=O)n(C)c4c32)c1O (stereo not drawn) | i
O=C(NCc1ccnc(N2CCSCC2)c1)Nc1cc(F)ccc1F | i
CC(Sc1nnc(-c2ccncc2)o1)C(=O)Nc1ccc2c(c1)OCCO2 (stereo not drawn) | i
SMILES | Choline anaer gr
Cc1nc(-c2cccc(-c3noc(C4CCCC4)n3)c2)cs1 | i
CC(C)(C)c1csc(-c2csc(S(=O)(=O)Nc3ccc(F)c(Cl)c3)c2)n1 | i
CCCN1CCN(C(=O)C2CCN(S(=O)(=O)c3c(C)[nH]c(C)c3C(=O)N3CCCCC3)CC2)CC1 | i
OCC1O[C@H](O)C(Cl)C(O)C1O (stereo partly drawn) | i
CCCC(=O)N1CCCC1C(=O)N1CCCCC1C (stereo not drawn) | +
COC(=O)c1cccc(NC(=NCc2ccncc2)NC(=O)c2ccc3c(c2)OCO3)c1 | i
Cc1cccc(NC(=NCc2ccncc2)NC(=O)c2ccc3c(c2)OCO3)c1 | +
Cc1nn(-c2ccc3nnc(C)n3n2)c2c1C(c1cccc(F)c1F)CC(=O)N2 (stereo not drawn) | i
Cc1[nH]c(C)c(S(=O)(=O)N2CCC(C(=O)Nc3ccc(F)c(Cl)c3)CC2)c1C(=O)N1CCCC1 | i
O=S(=O)(c1cc(F)ccc1F)N1CCCC1c1ccc(F)cc1 (stereo not drawn) | i
CCOC(=O)c1c(C)[nH]c(C)c1S(=O)(=O)N(C)CC(=O)N1CCc2ccccc2C1 | i
Cc1[nH]c(C)c(S(=O)(=O)N2CCC(C(=O)N3CCC(C)CC3)CC2)c1C(=O)N1CCCCC1 | i
COc1ccccc1NC(=O)Nc1ccc(Nc2cc(N3CCCC3)nc(C)n2)cc1 | i
Cc1cc(C)c(S(=O)(=O)Nc2cnc(N3CCNCC3)c(C(=O)NCC3CCCO3)c2)c(C)c1 (stereo not drawn) | i
CCOC(=O)c1cc(S(=O)(=O)N2CCCC2C(=O)Nc2nc3ccc(OC)cc3s2)cn1C (stereo not drawn) | i
CO[C@H]1/C=C/O[C@@]2(C)Oc3c(C)c(O)c4c(O)c(c(/C=N/N5CCN(C)CC5)c(O)c4c3C2=O)NC(=O)/C(C)=C\C=C\[C@H](C)[C@H](O)[C@@H](C)[C@@H](O)[C@@H](C)[C@H](OC(C)=O)[C@@H]1C | +!
COc1cccc(C2Nc3ccccc3-n3cc4c(=O)n(C)c(=O)n(C)c4c32)c1OC (stereo not drawn) | i
CN(C)c1ccc(NC(=O)c2ccc(Br)cc2)c(C(=O)O)c1 | i
CN(C)c1ccc2ncc(=O)n(C)c2n1 | i
Cc1ccc(NC(=O)CSc2nc(-c3ccc(C(C)C)cc3)no2)cc1 | i
c1ccc(SCc2nnc3sc(-c4cccnc4)nn23)cc1 | +
Cc1[nH]c(C)c(S(=O)(=O)N2CCC(C(=O)N3CCN(C4CCCCC4)CC3)CC2)c1C(=O)N1CCCCC1 | i
O=C(NCc1ccc(Cl)cc1)c1nnc(C(=O)Nc2ccc(F)cc2)s1 | i
NC[C@@H]1O[C@H](C23CC4CC(CC(C4)C2)C3)Cc2c1ccc(O)c2O | +!
CCN1CCN(c2nc3ncn(CC(=O)NCc4ccc5c(c4)OCO5)c(=O)c3s2)CC1 | i
SMILES | Choline anaer gr
COC1C=CO[C@@]2(C)Oc3c(C)c(O)c4c(O)c(c5c(nc6cc(C)ccn65)c4c3C2=O)NC(=O)C(C)=CC=CC(C)C(O)C(C)C(O)C(C)C(OC(C)=O)C1C (stereo partly drawn) | i
CCc1nnc2c(Oc3cccc(NS(=O)(=O)c4ccc(F)c(C)c4)c3)nc3ccccc3n12 | i
CCN(CC)CCCCN1c2ccccc2Oc2ccc(Cl)cc21 | +
CC/C=C\C/C=C\C/C=C\C/C=C\C/C=C\CCCCCC(=O)O | i
Cc1cc(C)cc(OC(=O)c2cc(-c3ccccc3)on2)c1 | i
Cc1[nH]nc(-c2c(C)sc(C)c2S(=O)(=O)NCc2ccc(Br)cc2)c1C | i
Cc1noc(C(=O)N2CCCCC2C)c1Cl (stereo not drawn) | i
Cc1cc(N2CCC(C)CC2)nc2ccc(NC(=O)CCC(=O)N3CCCCC3C)cc12 (stereo not drawn) | i
O=S(=O)(c1ccc2[nH]c3c(c2c1)CCCCC3)N1CCc2ccccc2C1 | i
CN(C)c1cccc(-c2nn3c(CSc4ccccc4)nnc3s2)c1 | i
CC(C)(C)c1csc(-c2csc(S(=O)(=O)Nc3ccc(Cl)cc3F)c2)n1 | +
COc1ccccc1N(Cc1nc2nc(C)cc(=O)n2[nH]1)C(=O)CC(C)C | i
CC(C)c1ccc(-c2noc(SCC(=O)Nc3ccccc3Cl)n2)cc1 | i
OCC1O[C@H]([S-])[C@@H](O)C(O)[C@@H]1O.[Au+] (stereo partly drawn) | +
Cc1[nH]c(C)c(S(=O)(=O)N2CCC(C(=O)N3CCc4ccccc43)CC2)c1C(=O)N1CCCC1 | +
O=C(CC1CCCC1)N1CCN(Cc2noc(-c3ccccc3)n2)CC1 | i
CCCCCCCCCCC/C=C\C/C=C\CCCC(=O)O | +
Cc1nc(N(C)C)cc(N2CCN(C(=O)Nc3cccc(Cl)c3)CC2)n1 | i
